Screening results: PubChem BioAssay, several laboratories
Most compounds without a hit are left out; they make up all but 3% or so of the library.
ROMK mod: ROMK potassium channel modulators, primary screen, cell-based, thallium flux, MLSMR library. ATP-sensitive inward rectifier potassium channel 1 (Homo sapiens), P48048. B-score at 10 µM. AID 1918, 2009. 2% of 130,000 active. Tet-inducible ROMK, thallium flux fluorescence; actives lie on both sides;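 active = signal ratio slope over the read window, or its plate-corrected B-score, at least 3 SD from the plate mean, either direction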;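 note: B-score of the F/F0 ratio slope over 7 to 12 s after thallium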
Target sequence (P48048 whole entry, looked up): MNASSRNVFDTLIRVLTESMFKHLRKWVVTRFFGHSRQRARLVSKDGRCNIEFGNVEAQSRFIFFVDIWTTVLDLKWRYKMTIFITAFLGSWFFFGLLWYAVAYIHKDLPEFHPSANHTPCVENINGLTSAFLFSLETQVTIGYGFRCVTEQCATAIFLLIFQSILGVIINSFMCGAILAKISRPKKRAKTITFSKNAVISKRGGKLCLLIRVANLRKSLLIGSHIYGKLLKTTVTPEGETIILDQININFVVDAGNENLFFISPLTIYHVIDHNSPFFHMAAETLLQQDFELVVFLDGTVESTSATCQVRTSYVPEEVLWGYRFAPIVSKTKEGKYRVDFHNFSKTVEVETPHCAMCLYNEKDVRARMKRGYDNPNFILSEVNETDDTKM
sdo1 growth: growth rescue of sdo1-depleted yeast, primary screen, S. cerevisiae, bone marrow failure model. 0.21% of 140,000 active. z-score at 10 µM. S. cerevisiae sdo1-depleted JHY4D growth rescue, OD600 30 h; hits give high values; pdr5 snq2 efflux-pump mutant strain;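 active = z-score above 3 at both the 24 hr and the 30 hr optical density reads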;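 note: z-score against mean and SD of all compound wells on the same plate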
Insulin prom inh: inhibitors of insulin promoter-driven GFP, primary screen, imaging, TRM-6 cells (human fetal islet line), eGFP reporter, cell count; reporter expression induced with tamoxifen; inhibition, % at 2 µM; 0.9% of 130,000 active;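 active = inhibition above the mean plus 3 SD, with well images judged a real hit on visual review, cut at about 60% in these data, passing the limit was not always enough; inconclusive = inhibition over the cutoff but images rejected on review; inactive = inhibition not above the cutoff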
Measles CPE: compounds protecting cells from measles virus cytopathic effect, primary screen, measles RdRp inhibitor project, single point, MLSMR library, absorbance | Measles virus-infected cells, CPE protection | protection (pct of control), % at 4 µM | 1.5% of 140,000 active; in the data active = protection mostly above about 24%, no sharp cut-off; inactive = mostly below about 26%
ROMK retest: ROMK channel modulator hit retest, confirmation, cell-based, thallium flux, duplicate, resupplied hits | normalized thallium flux (F/F0 slope) at 10 µM | 54% of 3,000 active | shares compounds with ROMK mod | fluorescence ratio; hits give low values;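 active = Flux at 10 µM at least 3 SD below or above vehicle control mean in one or both replicates; inconclusive = no clear call, values can overlap the other calls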
Active calls of the source: *; ? = inconclusive; · = no result given.

SMILES | ROMK mod | sdo1 growth | Insulin prom inh | Measles CPE | ROMK retest
CCN1C(=O)C(NC(C)=O)c2cc(OC)ccc21 (configuration not stated) | 0.747 | 2.49 | 12.1 | 8.3 | ·
CCOC(=O)Cc1csc(NC(=O)c2csc3c2CCCC3)n1 | · | -1.49 | 26.3 | 14.5 | 0.0699
C=CCn1c(N)c(C(=O)NCC2CCCO2)c2nc3ccccc3nc21 (configuration not stated) | · | 0.16 | · | 3.6 | 0.0657*
COc1ccc(-c2cc(CNS(=O)(=O)c3ccccc3)on2)cc1 | -0.156 | · | 9.1 | · | ·
COc1cccc2sc(Nc3nnc(-c4ccc(F)cc4)o3)nc12 | · | -0.08 | · | 4.9 | 0.174*
CN1C(=O)/C(=C/C=C2\SCCN2C)SC1=S | -2.96* | 0.54 | -40.0 | 2.6 | 0.0571*
Cc1cccc2cc(COC(=O)c3ccccn3)c(=O)[nH]c12 | 0.053 | 0.4 | · | 6.1 | ·
COc1cccc(/C=C/C(=O)OCC(=O)NCCC2=CCCCC2)c1 | -0.221 | · | -14.3 | · | ·
CC(C)CNC(=O)c1ccccc1SCC(=O)NC12CC3CC(CC(C3)C1)C2 | -0.0124 | -0.96 | -58.8 | 14.3 | ·
CCOC(=O)C1CCN(C(=O)c2cccc(NS(=O)(=O)c3ccc(F)c(F)c3)c2)CC1 | 0.898 | · | · | · | ·
O=C(c1ccc([N+](=O)[O-])cc1)N1CCSC1c1ccc(Br)cc1 (configuration not stated) | · | · | -46.1 | · | ·
CN1CCN(/N=C/c2nc(-c3ccccc3)n3ccccc23)CC1 | -0.0358 | 0.21 | 31.2 | 3.0 | ·
C=CCc1cc(Cl)ccc1OCCN1CC(C)OC(C)C1 (configuration not stated) | -0.662 | · | 15.4 | · | ·
CCOC(=O)C1CCCN(C(=O)c2cnn3c(C(F)F)cc(-c4ccc(C)cc4)nc23)C1 (configuration not stated) | · | -1.18 | · | 16.0 | 0.073
CNC(=S)NNC(=O)CCn1nc(C)c(Br)c1C | 0.26 | 0.17 | 33.3 | 20.2 | ·
CC(C)[C@@H]1CC[C@@H](C)C[C@H]1OC(=O)C[n+]1cc(-c2ccc(Cl)cc2)n2c1CCCCC2 | · | · | · | · | 0.0352*
Cc1c(O)c2cccnc2[nH]c1=O | -0.417 | 0.48 | -11.5 | 6.7 | ·
COC(=O)CCn1c(C)cc(C(=O)COc2ccccc2C(N)=O)c1C | -5.37* | · | 0.0 | · | ?
Cc1oc2nc(SCCCC(=O)NCCO)nc(N)c2c1C | -0.353 | 0.47 | · | 3.8 | ·
O=C(C[n+]1cc(-c2ccc(Br)cc2)n2c1CCCCC2)c1ccccc1 | -2.98* | · | · | · | 0.0678*
O=C(CSCC(=O)N1CCN(c2ccccc2)CC1)Nc1nc(-c2ccc(Cl)s2)cs1 | · | -1.03 | · | 4.7 | ·
COc1ccc(-n2nc(C(=O)NCC(=O)NCc3ccco3)c3ccccc3c2=O)c(OC)c1 | -0.994 | -0.47 | 28.1 | 9.0 | ·
O=c1c2ccccc2[nH]c(=S)n1C1CCCCC1 | · | -1.98 | 55.6 | 9.6 | ·
CC(C)CCn1c(Cl)nc2c1c(=O)n(C)c(=O)n2C | -2.05 | 0.14 | 23.1 | 31.2 | ·
Cc1ccc(S(=O)(=O)/N=C2/NC(=O)/C(=C/c3ccccc3)S2)cc1 | -4.58* | · | -25.0 | · | 0.0512*
SMILES | ROMK mod | sdo1 growth | Insulin prom inh | Measles CPE | ROMK retest
CCCCNc1cc(C)nc(NCc2ccccc2)n1 | -4.09* | -0.72 | · | 5.6 | 0.0505*
CCOC(=O)c1c(C)n(-c2ccccc2)c2ccc(O)c(CN(C)C)c12 | -1.8* | · | · | · | ?
Cc1ccc2nc(NC(=O)C(NS(=O)(=O)c3cccc4nsnc34)C(C)C)sc2c1 (configuration not stated) | · | -1.26 | · | 1.2 | 0.0621*
COc1ccc(C)cc1NC(=O)COC(=O)c1ccc([N+](=O)[O-])o1 | -0.406 | · | · | · | ·
O=C(c1ccc([N+](=O)[O-])cc1)N1CCSC1c1ccc(Cl)cc1 (configuration not stated) | -3.35* | 0.53 | 15.6 | 3.9 | ?
COc1ccc(S(=O)(=O)N2CCC[C@H]2C(=O)NC2=NCCS2)cc1 | · | 0.71 | -13.9 | 5.1 | 0.0708
O=C(C[n+]1cc(-c2ccc(F)cc2)n2c1CCC2)Nc1nc(-c2ccc(F)cc2)cs1 | · | 0.37 | 14.3 | 7.8 | ·
CC(C)Cn1cc(C(=O)NC2CCN(Cc3ccccc3)CC2)c2c3ccccc3n(C)c2c1=O | -2.16* | 2.28 | · | 6.9 | 0.0683*
Cn1c(=O)n(-c2ccc(Cl)cc2)c(=O)c2c3c(sc21)COC(C)(C)C3 | · | -0.45 | 30.2 | 5.4 | ·
COc1ccc(C2CC(=O)Oc3c(C(CCN4CCCC(C)C4)c4ccc(N(C)C)cc4)c(OC)cc(OC)c32)cc1 (configuration not stated) | · | · | · | · | 0.059*
O=C(C1CCN(Cc2ccc(F)cc2)CC1)N(CCc1ccccc1)Cc1ccccc1 | -3.45* | 0.42 | -35.3 | 4.1 | 0.0462*
COCCn1nnnc1C(c1cccc(C(F)(F)F)c1)N1CCN(Cc2ccccc2)CC1 (configuration not stated) | -3.94* | -0.25 | 8.3 | 25.3 | 0.0537*
O=c1[nH]c(=O)n(Cc2ccco2)c2c1C(C(F)(F)F)(C(F)(F)F)N=C(Cc1ccccc1)N2 | · | 1.15 | -47.2 | 2.4 | ·
O=C(/C(=C/c1cccnc1)n1ccnc1)c1ccc(Cl)cc1Cl | -5.61* | · | · | · | 0.0301*
O=C1NN=C(c2ccc(Br)cc2)CC1c1ccc(Cl)cc1 (configuration not stated) | -1.49 | · | · | · | ·
COc1ccccc1N1CCN(CCCCCCOc2ccc(F)cc2)CC1 | -4.5* | -0.82 | -28.6 | 1.7 | 0.0383*
Cc1cc(C(=O)CN2C(=O)NC(C)(c3cccc(Br)c3)C2=O)c(C)n1Cc1ccco1 (configuration not stated) | · | -0.9 | · | 1.6 | ?
COc1ccc(C(=O)CCN2CCN(c3ccccc3F)CC2)cc1 | -10.3* | · | -25.6 | · | 0.0771
CC(C)(C)c1ccc(S(=O)(=O)N2CCC(c3nc4ccc(Cl)cc4[nH]3)CC2)cc1 | -0.528 | -1.51 | -174.3 | 8.4 | ·
O=c1cc(O)c2c(=O)n(C3CCCCC3)c3ccccc3c2o1 | · | -1.34 | · | 0.5 | ·
C#CCCCCCCC#CCN(C)C | 0.334 | 0.31 | 0.0 | 10.1 | ·
COc1ccc(CCNC(=O)CN2CCC(C(N)=O)CC2)cc1 | · | 0.76 | 9.1 | 29.4 | 0.0872
Cc1ccc(NC(=O)c2cc(S(=O)(=O)N3CCOCC3)c(Br)s2)cc1 | · | -1.7 | -31.2 | 13.5 | 0.0806
Cc1cccc(C(=O)Nc2ccc(C(=O)/C=C/c3cccnc3)cc2)c1 | -2.38* | -1.15 | -25.9 | 8.3 | ?
CN(CC(=O)Nc1ccc(C(N)=O)cc1)CC(=O)Nc1ccccc1Br | 6.1* | · | · | · | 0.0746
Cc1cccc(C(=O)N/N=C/c2ccc3c(c2)OCO3)n1 | · | 1.73 | -67.6 | 3.2 | ·
C/C(=N\NC(=O)CSCc1ccccc1Br)c1cccc([N+](=O)[O-])c1 | · | -0.44 | · | 9.4 | ·
COc1ccc(N=C2S/C(=C\c3ccc(OCC(=O)O)cc3)C(=O)N2CCc2c[nH]c3ccccc23)cc1 | 8.54* | · | · | · | 0.121*
COc1ccc(/C=C/C(=O)c2ccccc2)cc1Cn1nnc2ccccc21 | -0.812 | -1.51 | · | 15.3 | ·
